According to the supplement of paper PMC4466140:

B1: unnamed (peptide)
chain: VKPRQLFPIPLNKVD

Target: AgAbp1
Assay: SPOT peptide array binding signal intensity (averaged, normalized) (arbitrary units (background-subtracted, floor 0; scale differs between SH3 domains)); higher = stronger binding of the SH3 domain to the peptide
How it was run: (§1)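 SH3 domains from four yeast species were expressed as GST fusions in E. coli BL21(DE3) and purified on glutathione Sepharose. Each was incubated at 10 μg/ml overnight at 4°C in TBS-based blocking buffer on cellulose membranes bearing synthetic 15-mer peptides, in which serines replaced cysteines. Bound protein was detected with anti-GST antibody, an HRP anti-mouse secondary and luminol, then imaged and quantified with Genespotter. The binding signal is the normalized, background-subtracted spot intensity averaged over replicates, in arbitrary units that are not the same from one domain to another.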

Binder	SPOT peptide array binding signal intensity
B1	5

Target: AgBbc1
Assay: as above
How it was run: as §1

Binder	SPOT peptide array binding signal intensity
B1	≤ 0

Target: AgBem1-D1
Assay: as above
How it was run: as §1

Binder	SPOT peptide array binding signal intensity
B1	14.5

Target: AgBzz1-D1
Assay: as above
How it was run: as §1

Binder	SPOT peptide array binding signal intensity
B1	61

Target: AgBzz1-D2
Assay: as above
How it was run: as §1

Binder	SPOT peptide array binding signal intensity
B1	40.5

Target: AgCyk3
Assay: as above
How it was run: as §1

Binder	SPOT peptide array binding signal intensity
B1	≤ 0

Target: AgFus1
Assay: as above
How it was run: as §1

Binder	SPOT peptide array binding signal intensity
B1	23

Target: AgHof1
Assay: as above
How it was run: as §1

Binder	SPOT peptide array binding signal intensity
B1	56.2

Target: AgHse1
Assay: as above
How it was run: as §1

Binder	SPOT peptide array binding signal intensity
B1	60.5

Target: AgLsb1
Assay: as above
How it was run: as §1

Binder	SPOT peptide array binding signal intensity
B1	1600

Target: AgLsb4
Assay: as above
How it was run: as §1

Binder	SPOT peptide array binding signal intensity
B1	≤ 0

Target: AgMyo5
Assay: as above
How it was run: as §1

Binder	SPOT peptide array binding signal intensity
B1	1

Target: AgNbp2
Assay: as above
How it was run: as §1

Binder	SPOT peptide array binding signal intensity
B1	18

Target: AgRvs167
Assay: as above
How it was run: as §1

Binder	SPOT peptide array binding signal intensity
B1	5

Target: AgSho1
Assay: as above
How it was run: as §1

Binder	SPOT peptide array binding signal intensity
B1	8

Target: AgSla1-D1-D2
Assay: as above
How it was run: as §1

Binder	SPOT peptide array binding signal intensity
B1	1

Target: AgSla1-D3
Assay: as above
How it was run: as §1

Binder	SPOT peptide array binding signal intensity
B1	8.5

Target: CaAbp1-D1
Assay: as above
How it was run: as §1

Binder	SPOT peptide array binding signal intensity
B1	98

Target: CaAbp1-D2
Assay: as above
How it was run: as §1

Binder	SPOT peptide array binding signal intensity
B1	43

Target: CaBbc1
Assay: as above
How it was run: as §1

Binder	SPOT peptide array binding signal intensity
B1	9

Target: CaBem1-D1
Assay: as above
How it was run: as §1

Binder	SPOT peptide array binding signal intensity
B1	14

Target: CaBzz1-D1
Assay: as above
How it was run: as §1

Binder	SPOT peptide array binding signal intensity
B1	110

Target: CaBzz1-D2
Assay: as above
How it was run: as §1

Binder	SPOT peptide array binding signal intensity
B1	59

Target: CaCyk3
Assay: as above
How it was run: as §1

Binder	SPOT peptide array binding signal intensity
B1	≤ 0

Target: CaFus1
Assay: as above
How it was run: as §1

Binder	SPOT peptide array binding signal intensity
B1	138

Target: CaHof1
Assay: as above
How it was run: as §1

Binder	SPOT peptide array binding signal intensity
B1	2

Target: CaHse1
Assay: as above
How it was run: as §1

Binder	SPOT peptide array binding signal intensity
B1	3.25

Target: CaLsb1
Assay: as above
How it was run: as §1

Binder	SPOT peptide array binding signal intensity
B1	0.5

Target: CaLsb4
Assay: as above
How it was run: as §1

Binder	SPOT peptide array binding signal intensity
B1	7

Target: CaMyo5
Assay: as above
How it was run: as §1

Binder	SPOT peptide array binding signal intensity
B1	1

Target: CaNbp2
Assay: as above
How it was run: as §1

Binder	SPOT peptide array binding signal intensity
B1	105

Target: CaRvs167
Assay: as above
How it was run: as §1

Binder	SPOT peptide array binding signal intensity
B1	54.5

Target: CaRvs167-3
Assay: as above
How it was run: as §1

Binder	SPOT peptide array binding signal intensity
B1	3

Target: CaSho1
Assay: as above
How it was run: as §1

Binder	SPOT peptide array binding signal intensity
B1	30

Target: CaSla1-D1-D2
Assay: as above
How it was run: as §1

Binder	SPOT peptide array binding signal intensity
B1	≤ 0

Target: CaSla1-D3
Assay: as above
How it was run: as §1

Binder	SPOT peptide array binding signal intensity
B1	3.25

Target: ScAbp1
Assay: as above
How it was run: as §1

Binder	SPOT peptide array binding signal intensity
B1	71

Target: ScBbc1
Assay: as above
How it was run: as §1

Binder	SPOT peptide array binding signal intensity
B1	≤ 0

Target: ScBem1-D1
Assay: as above
How it was run: as §1

Binder	SPOT peptide array binding signal intensity
B1	≤ 0

Target: ScBzz1-D1
Assay: as above
How it was run: as §1

Binder	SPOT peptide array binding signal intensity
B1	17

Target: ScBzz1-D2
Assay: as above
How it was run: as §1

Binder	SPOT peptide array binding signal intensity
B1	135

Target: ScCyk3
Assay: as above
How it was run: as §1

Binder	SPOT peptide array binding signal intensity
B1	3

Target: ScFus1
Assay: as above
How it was run: as §1

Binder	SPOT peptide array binding signal intensity
B1	11

Target: ScHof1
Assay: as above
How it was run: as §1

Binder	SPOT peptide array binding signal intensity
B1	3.75

Target: ScHse1
Assay: as above
How it was run: as §1

Binder	SPOT peptide array binding signal intensity
B1	196

Target: ScLsb1
Assay: as above
How it was run: as §1

Binder	SPOT peptide array binding signal intensity
B1	374

Target: ScLsb2
Assay: as above
How it was run: as §1

Binder	SPOT peptide array binding signal intensity
B1	201

Target: ScLsb3
Assay: as above
How it was run: as §1

Binder	SPOT peptide array binding signal intensity
B1	54.5

Target: ScLsb4
Assay: as above
How it was run: as §1

Binder	SPOT peptide array binding signal intensity
B1	≤ 0

Target: ScMyo3
Assay: as above
How it was run: as §1

Binder	SPOT peptide array binding signal intensity
B1	2

Target: ScMyo5
Assay: as above
How it was run: as §1

Binder	SPOT peptide array binding signal intensity
B1	4

Target: ScNbp2
Assay: as above
How it was run: as §1

Binder	SPOT peptide array binding signal intensity
B1	18

Target: ScPex13
Assay: as above
How it was run: as §1

Binder	SPOT peptide array binding signal intensity
B1	1.5

Target: ScRvs167
Assay: as above
How it was run: as §1

Binder	SPOT peptide array binding signal intensity
B1	48.3

Target: ScSho1
Assay: as above
How it was run: as §1

Binder	SPOT peptide array binding signal intensity
B1	139

Target: ScSla1-D1-D2
Assay: as above
How it was run: as §1

Binder	SPOT peptide array binding signal intensity
B1	1.5

Target: ScSla1-D3
Assay: as above
How it was run: as §1

Binder	SPOT peptide array binding signal intensity
B1	≤ 0

Target: SpAbp1-D1
Assay: as above
How it was run: as §1

Binder	SPOT peptide array binding signal intensity
B1	29

Target: SpBbc1
Assay: as above
How it was run: as §1

Binder	SPOT peptide array binding signal intensity
B1	≤ 0

Target: SpBzz1-D1
Assay: as above
How it was run: as §1

Binder	SPOT peptide array binding signal intensity
B1	156

Target: SpBzz1-D2
Assay: as above
How it was run: as §1

Binder	SPOT peptide array binding signal intensity
B1	≤ 0

Target: SpCyk3
Assay: as above
How it was run: as §1

Binder	SPOT peptide array binding signal intensity
B1	≤ 0

Target: SpHof1
Assay: as above
How it was run: as §1

Binder	SPOT peptide array binding signal intensity
B1	11.5

Target: SpHof1-2
Assay: as above
How it was run: as §1

Binder	SPOT peptide array binding signal intensity
B1	5.5

Target: SpHof1-3
Assay: as above
How it was run: as §1

Binder	SPOT peptide array binding signal intensity
B1	310

Target: SpHse1
Assay: as above
How it was run: as §1

Binder	SPOT peptide array binding signal intensity
B1	84.5

Target: SpLsb1
Assay: as above
How it was run: as §1

Binder	SPOT peptide array binding signal intensity
B1	133

Target: SpLsb4
Assay: as above
How it was run: as §1

Binder	SPOT peptide array binding signal intensity
B1	28.5

Target: SpMyo1
Assay: as above
How it was run: as §1

Binder	SPOT peptide array binding signal intensity
B1	3.25

Target: SpNbp2
Assay: as above
How it was run: as §1

Binder	SPOT peptide array binding signal intensity
B1	21.5

Target: SpPex13
Assay: as above
How it was run: as §1

Binder	SPOT peptide array binding signal intensity
B1	6

Target: SpRvs167
Assay: as above
How it was run: as §1

Binder	SPOT peptide array binding signal intensity
B1	10

Target: SpSla1-D1-D2
Assay: as above
How it was run: as §1

Binder	SPOT peptide array binding signal intensity
B1	≤ 0

Target: SpSla1-D3
Assay: as above
How it was run: as §1

Binder	SPOT peptide array binding signal intensity
B1	≤ 0
